# High-throughput results (PubChem BioAssay)
# An excerpt weighted towards active compounds, which were near 7.4% of everything screened.
# Rab9 prom act = activators of Rab9 promoter; Huh7 Rab9 promoter-luciferase reporter, luminescence, 24 h; 320,000 tested, 2.8% active; Potency, µM (titrated, usually from 9.22 µM), for the others: at the highest dose activation, negative = inhibition, hits mostly activators; note: % of control where 0% means no effect; nearly all actives have a fitted effect of over 60% in size
#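 Promoter activation is measured as luciferase luminescence in Huh7 cells stably transfected with a Rab9 promoter–luciferase construct, following 24 h compound exposure at 37 °C and 10 min reagent incubation at ambient temperature.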
# SMN2 splice up = enhancers of SMN2 splice variant expression | HEK293 SMN2-luciferase splicing reporter, luminescence, 30-36 h | Potency, µM (highest dose often 46.1 µM), for the others: at the top dose activity change, positive = activation, most hits filed as activators | 210,000 tested, 2.8% active; note: % of control where 0% means no effect; nearly all actives have a fitted effect of over 55% in size
#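 qHTS luciferase splicing reporter: luminescence rises when SMN2 exon 7 is included in transfected HEK293 cells. Compound exposure lasted 30-36 h at 37C, with 4.5 mM final sodium butyrate as control, followed by a ONE-Glo read.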
# FLuc counter = firefly luciferase modulation, counter-screen for miR-21 project; purified FLuc, Km substrates, luminescence inhibition; Potency, µM (doses to about 57.5 µM), for the others: top-dose activity change, negative = inhibition, usual class: inhibitors; 360,000 tested, 6.9% active;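 note: plate controls were vehicle for no effect and reference inhibitor for full effect; nearly all actives have a fitted effect of over 55% in size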
# Target sequence (P08659 whole entry, looked up): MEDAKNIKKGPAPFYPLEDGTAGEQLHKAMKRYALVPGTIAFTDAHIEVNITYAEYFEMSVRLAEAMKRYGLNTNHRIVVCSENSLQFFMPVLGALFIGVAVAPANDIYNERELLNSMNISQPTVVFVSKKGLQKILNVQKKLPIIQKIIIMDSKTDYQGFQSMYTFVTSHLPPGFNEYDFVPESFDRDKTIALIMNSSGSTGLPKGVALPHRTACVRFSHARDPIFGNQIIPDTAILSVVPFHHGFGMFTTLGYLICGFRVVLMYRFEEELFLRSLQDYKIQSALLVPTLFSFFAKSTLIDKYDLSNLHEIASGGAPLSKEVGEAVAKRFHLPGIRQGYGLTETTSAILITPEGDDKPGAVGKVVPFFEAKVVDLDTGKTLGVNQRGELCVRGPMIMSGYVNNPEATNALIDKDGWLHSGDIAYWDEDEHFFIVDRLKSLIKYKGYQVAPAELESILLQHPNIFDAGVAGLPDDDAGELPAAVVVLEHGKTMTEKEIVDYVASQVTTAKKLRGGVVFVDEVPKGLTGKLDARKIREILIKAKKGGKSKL
#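 Purified P. pyralis luciferase (10nM final) with 10uM D-luciferin and 10uM ATP (Km levels) in 50mM Tris acetate pH 7.5, 10mM Mg acetate, 0.01% Tween-20, 0.05% BSA; qHTS 6-point titration, ~60 µM downward; luminescence read.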
# ELG1 genotoxic = inducers of genotoxicity in HEK293T ELG1-luciferase cells; HEK293T ELG1-luciferase reporter, luminescence, 16 h; Potency, µM (top dose mostly 46 µM), for inactives: at the top dose activity change, positive = activation, most hits filed as activators; 330,000 tested, 1.3% active; note: % of control where 0% means no effect; nearly all actives have a fitted effect of over 60% in size
#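 HEK293T cells expressing luciferase-tagged ELG1 were treated with compound or DMSO for 16 hr at 37°C. Luciferase activity was then read after 30 min with ONE-Glo at room temperature; rising signal flags genetic stress.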
# NPC1 prom act = NPC1 promoter activation; Huh7 NPC1 promoter luciferase reporter, 24 h; Potency, µM (titrated, usually from 9.22 µM), inactives show at the top dose activation, actives largely listed as activators; 320,000 tested, 2.4% active; note: % of control where 0% means no effect; nearly all actives have a fitted effect of over 60% in size
#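 In 1536-well qHTS, Huh7 cells harboring an NPC1 promoter–luciferase construct received compound for 24 h; activation was quantified by luminescence following luciferase reagent addition.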
# Luc counter = blocks Kinase-Glo luciferase, a counter-screen artifact; Kinase-Glo luciferase, ATP luminescence, 8 min; AID 1379; Q27757; Potency, µM (top dose mostly 38.3 µM), inactives show at the top dose activity change, negative = inhibition, most hits filed as inhibitors; 200,000 tested, 0.28% active; note: % is set by controls: 0 for no effect and ±100 for the full control effect; nearly all actives have a fitted effect of over 60% in size
#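 Recombinant Kinase-Glo luciferase, 10 uM ATP (linear range), luciferin; imidazole pH 7.2 / KCl / MgCl2 / Tween / BSA buffer; 8 min RT; luminescence.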
# Starred values were filed as active, the others as inactive; ? = inconclusive; . = no result shown; [ ] = dose if it differs, or a comment. Calls come from the whole dose curve; as a rule, active = well fitted curve in the direction sought with a large enough effect; inconclusive = small, poorly fitted or top-dose-only effect, or another doubt; inactive = no such curve, though single readings can be large; an effect the other way counts as inactive or inconclusive. Potency is the fitted concentration of half-maximal effect.
SMILES,Rab9 prom act,SMN2 splice up,FLuc counter,ELG1 genotoxic,NPC1 prom act,Luc counter
Cc1ccc(SCc2cc(=O)[nH]c(SCC(=O)Nc3cc(Cl)ccc3Cl)n2)cc1,-5%,-8%,27µM*,-1%,-2%,1%
Cc1ccc(NC(=O)/C(=C/c2cccc(Br)c2)NC(=O)c2ccco2)cc1,-7%,.,5%,-3%,1%,-1%
COc1cc(/C=N/NC(=O)c2ccc(-c3ccccc3)cc2)cc(OC)c1OC,13%,19%,11µM*,-7%,9%,0%
CC(=O)c1ccc(C(=O)N(Cc2cccnc2)c2nc3c(C)c(C)ccc3s2)cc1,.,.,-20%,.,.,.
O=C(Nc1ccc(Cl)cc1C(F)(F)F)C(Sc1cccc[n+]1[O-])c1ccccc1 (stereo not drawn),-6%,5.6µM*,0%,0%,0%,3%
Cc1cccc(-n2ncc3c(N(C)Cc4ccccc4)ncnc32)c1,3.5µM*,.,2.4µM*,?,4µM*,.
CC1=NN(c2ccccc2)C(=O)C1C(=O)C(=O)Nc1ccc(F)cc1 (stereo not drawn),3.2µM*,.,9.5µM*,?,?,.
O=C(Nc1cccc(C(=O)Nc2ccc(F)cc2F)c1)c1ccccc1,11%,.,-13%,0%,8%,.
CN(C)S(=O)(=O)Oc1cccc(C(=O)Nc2ccc(Cl)cc2)c1,?,4%,3.4µM*,5%,?,-4%
CCN(CC)C(=O)CSc1nc2cc3c(cc2c(=O)n1Cc1ccc(C(=O)NCCc2ccc(OC)c(OC)c2)cc1)OCO3,.,.,3%,.,.,.
O=C(Nc1cccc(-n2cnnn2)c1)c1ccco1,4%,5%,-4%,0%,-1%,1%
CC1CCN(C(=O)CSc2c3c(nc4ccc(Cl)cc24)CCCC3)CC1,.,-21%,-12%,.,.,.
CCCCn1c(NCc2ccc(N(C)C)cc2)nc2ccccc21,9%,-12%,?,-3%,3%,.
CS(=O)(=O)Nc1ccc(Nc2c3ccccc3nc3ccccc23)cc1,.,5%[9.22 µM],.,.,.,-2%[7.66 µM]
COc1ccc(/C=C/C(=O)N2CCC(c3nc4ccccc4o3)CC2)cc1,.,.,19µM*,.,.,.
COc1ccc2c(Cn3cnc4cc([N+](=O)[O-])ccc4c3=O)cc(=O)oc2c1,-21%,.,0%,13%,-21%,.
CCC(=O)Nc1ccc(C(=O)N/N=C/c2c(C)[nH]c3ccccc23)cc1,0%,6%,21µM*,11%,0%,0%
Cc1ccc(C)n1-n1cnc2sc(-c3ccccc3)cc2c1=O,-5%,-45%,?,-4%,-2%,5%
COc1ccc(-c2csc(N3CCOCC3)n2)cc1OC,?,?,12µM*,18µM*,?,-2%
CC(=O)N/C(=C\c1ccccc1)C(=O)OCc1cccc(S(=O)(=O)N(C)C)c1,0%,.,-2%,2%,-10%,.
Cc1cc(C)cc(NC(=O)Cn2c(=O)n(Cc3ccc4c(c3)OCO4)c(=O)c3oc4ccccc4c32)c1,.,.,-2%,.,.,.
Cc1snc(SCC(=O)c2ccc(F)cc2)c1C#N,2.8µM*,20%,?,10%,?,-2%
COc1ccc(CCC(=O)N2CCc3ccccc32)cc1,?,0%,9.5µM*,?,?,-4%
Cc1nc(SCC(=O)Nc2ccc3c(c2)OCO3)c(C#N)c2c1CCCC2,20%,-26%,1%,?,13%,1%
O=C(Nc1cccc(Cn2cccn2)c1)c1cc2c(s1)CCCC2,0.35µM*,?,?,?,0.11µM*,-27%
CCc1nnc(NS(=O)(=O)c2ccc(N/C=C/C(=O)c3ccc(OC)cc3)cc2)s1,-2%,.,21µM*,?,7%,1%
CC(NC(=O)c1noc2c1CCCCC2)c1ccccc1 (stereo not drawn),28%,-1%,-19%,5%,11%,3%
COC(=O)c1cc(Cl)c(NC(=O)c2cc3ccccc3o2)cc1OC,1.8µM*,5%,-6%,0%,?,0%
CC(C)c1ccc(/C=C/c2ccc(=O)n(C)n2)cc1,1.8µM*,11µM*,4.8µM*,10µM*,2.2µM*,-7%
